# Assay results as given in PubChem BioAssay (NCI).
# About 83,000 compounds went through this panel and 20% of them were active in at least one assay; those are over-represented in the sample as a whole.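 96-well plates, one dose, 48 hours. Percent growth reported; active if below 10.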 Unmarked numbers belong to inactive results. Activity calls are given as the source filed them.
# How the values were obtained:
# Assay in all cases: NCI-60 one-dose screen, 48 h (100 = growth as untreated, 0 = no growth, -100 = all killed)
# Details in all cases: 10 µM unless noted
# [1] = tested on: RPMI-8226 leukemia
# [2] = tested on: OVCAR-8 ovarian
# [3] = tested on: OVCAR-5 ovarian
# [4] = tested on: OVCAR-4 ovarian
# [5] = tested on: SK-OV-3 ovarian
# [6] = tested on: IGROV1 ovarian
# [7] = tested on: OVCAR-3 ovarian
# [8] = tested on: NCI/ADR-RES ovarian
# [9] = tested on: T-47D breast
# [10] = tested on: MDA-MB-435 melanoma
# [11] = tested on: SW-620 colon
# [12] = tested on: MCF7 breast
# [13] = tested on: HCT-116 colon
# [14] = tested on: HCC-2998 colon
# [15] = tested on: KM12 colon
# [16] = tested on: HS 578T breast
# [17] = tested on: BT-549 breast
SMILES,growth [1],growth [2],growth [3],growth [4],growth [5],growth [6],growth [7],growth [8],growth [9],growth [10],growth [11],growth [12],growth [13],growth [14],growth [15],growth [16],growth [17]
N#Cc1c(-c2ccc(Cl)cc2)nc(N=Nc2c(O)[nH]c3ccc(Cl)cc23)nc1N1CCOCC1,119%,100%,98.9%,99.8%,96.1%,92.5%,115%,88.3%,99.8%,97.5%,91.8%,97.9%,93.2%,96.3%,101%,,
COc1ccc(-c2nc3ccc(-c4nc5ccc(N6CCN(C)CC6)cc5[nH]4)cc3[nH]2)cc1OC,110%,55.8%,99.1%,68.4%,,79.6%,30.4%,103%,28.3%,41.9%,49.2%,21.1%,23.5%,77.7%,97.8%,72.2%,63%
COc1cc2nnc3c4cccnc4[nH]c3c2cc1OC,,-15.2% (active),75%,29.8%,81.7%,,30.5%,23.4%,24.5%,49.7%,9.61% (active),2.75% (active),5.66% (active),88%,32%,58.5%,72.9%
O=C1NC(=S)N[C@H]1CC(=O)n1cnc2ccccc21,115%,104%,100%,107%,111%,96.5%,110%,96.5%,99.6%,105%,97.2%,68.7%,104%,103%,100%,99.1%,
C[n+]1ccccc1/C=C/c1ccc2cccc(O)c2n1,105%,100%,51.5%,112%,,105%,112%,109%,97.6%,114%,,97.3%,97%,95.2%,41.1%,108%,97.6%
Cc1nc(/N=C(\N)NC(=O)Nc2cccc([N+](=O)[O-])c2)sc1C,74.3%,100%,91.5%,88.6%,101%,76.1%,95.9%,46.2%,80.8%,8.17% (active),40.1%,31.1%,71.1%,84.1%,72.1%,74.5%,
CCOC(=O)C(C)(C#N)C1C=CCCC1 (configuration not stated),92.9%,98.8%,68.2%,91.5%,95.1%,94.8%,90.6%,91.9%,84.5%,100%,91.2%,92.7%,93.2%,43.5%,90.5%,84.1%,
N#Cc1c(-c2ccc(Cl)cc2)nc(NN=Cc2ccco2)nc1N1CCOCC1,66.5%,87.9%,,65.9%,49.4%,25.9%,66.6%,75.8%,23.2%,79.4%,82.2%,26.2%,76.2%,74.8%,95%,68.2%,58.5%
CC[C@@H](C(=O)[C@@H](C)[C@@H](O)[C@H](C)[C@@H]1O[C@@H]([C@@H](CC)C(=O)O)CC[C@@H]1C)[C@H]1OC2(C=C[C@@H](O)[C@]3(CC[C@@](C)([C@H]4CC[C@](O)(CC)[C@H](C)O4)O3)O2)[C@H](C)C[C@@H]1C (some centres not stated),-36.1% (active),31.9%,,35.8%,30.2%,40.2%,14.6%,29.6%,27.2%,-76.2% (active),16.2%,,12%,,12.2%,30%,-12.3% (active)
CCCSc1ccc2nc(NC(=O)OC)[nH]c2c1,14.4%,17.1%,34.2%,48.9%,6.85% (active),45.3%,,-8.18% (active),57.4%,-51% (active),24%,,15.5%,-4.45% (active),14%,21.2%,45.5%
Nc1ccn(-c2ccc(Br)cc2)c(=O)n1,95.9%,117%,84%,104%,162%,,,89.5%,202%,96.6%,98.8%,108%,102%,29.7%,121%,122%,105%
C=CC(=O)Nc1cccc(Nc2nc(SC)nc(-c3cccc([N+](=O)[O-])c3)c2C#N)c1,48.2%,43.4%,71.8%,32.9%,74.3%,54.9%,,61.8%,42.7%,53%,31.6%,28.5%,19.8%,48.2%,90.5%,,58.4%
CSc1nc(-c2cccc(NC(=O)CCl)c2)c(C#N)c(=O)n1C,-18.3% (active),72.6%,,12.5%,109%,-64.5% (active),8.91% (active),75.8%,34.5%,54.5%,27.3%,20.6%,7.55% (active),116%,98.5%,88.1%,53.4%
O=C(N/N=C/c1c[nH]c2ccccc12)c1cc(-c2ccccc2)on1,90%,102%,97.5%,85.6%,91%,,103%,84.3%,77.2%,94.8%,,79.1%,90.6%,92.9%,92.3%,94.4%,90.3%
O=C(COc1cccc(/C=C2\COc3ccc(Cl)cc3C2=O)c1)c1ccc(Cl)cc1,-11.4% (active),91.7%,81.1%,90.5%,99%,38.3%,,84%,71.9%,91.2%,51%,0.286% (active),31.1%,129%,77.1%,72.3%,84.7%
COc1cc2nc(N3CCCC3)nc(NCC3CCCCC3)c2cc1OC,-38.2% (active),12.1%,29.1%,33.2%,77.4%,72.3%,,35.3%,-49.9% (active),-72.3% (active),-41.6% (active),-78.8% (active),-65.2% (active),-60.1% (active),75.4%,-33.5% (active),42.6%
O=C(COc1ccc(/C=C2\CSc3ccccc3C2=O)cc1)Nc1nccs1,-11% (active),79.4%,,104%,127%,-51.8% (active),87.5%,80.1%,90%,65.4%,17.3%,,48.2%,103%,13.8%,135%,112%
COc1cccc(-c2nc3sccn3c2-c2ccnc(NCCNS(=O)(=O)c3ccccc3)c2)c1,-27.1% (active),13.9%,45.3%,15.2%,,25.5%,42.2%,6.38% (active),-18.3% (active),22.6%,,27.4%,18.5%,53.2%,22.2%,35.7%,6.29% (active)
N#CCCN=Nc1c(O)[nH]c2ccc(F)cc12,109%,107%,,90.4%,100%,101%,103%,98.7%,96.4%,96.6%,98.3%,93.9%,95.1%,97.9%,101%,97.9%,108%
Cc1cc(C)c2nc3nc(C)cc(C)c3c(N)c2c1,-13.5% (active),45.3%,,33.6%,25.4%,,26.5%,30.9%,37.8%,29.5%,16.2%,8.2% (active),13.9%,10.7%,22.3%,24.3%,56.1%
COc1cc(/C=C/C(=O)c2c(C)oc3nc[nH]c(=O)c23)cc(OC)c1OC,61.9%,79.5%,96.5%,74.9%,,75.4%,,82.1%,58.9%,74.4%,77.5%,47.9%,61.3%,112%,96.9%,84.3%,
